Assay results as given in PubChem BioAssay.
Activity calls are given as the source filed them.

How the values were obtained:
[1] = optical density shifts of acrAB sulA E. coli – strain DRC41, OD650, 48 h, E. coli filamentation inducer project, primary screen (AID 1152); details: higher = more signal, called active from +8 up or from −8 down;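 note: E. coli MC1000 strain DRC41 lacking acrAB efflux pump and sulA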
[2] = probe aLefty1 binding on compound microarray – biochemical, small-molecule microarray, 635/667 nm fluorescence, primary screen (AID 1153); details: higher = more signal;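 note: score merges spot fluorescence with signal-to-noise ratio from the scanned slide images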
[3] = plasmodial surface anion channel blockers, osmotic lysis – cell-based, P. falciparum Indochina, OD700, 1 h, primary screen (AID 1154); details: P. falciparum Indochina infected RBC osmotic lysis, higher = more signal, called active from +8 up or from −8 down
[4] = plasmodial surface anion channel blockers, osmotic lysis – cell-based, P. falciparum Indochina, OD700, 2 h, primary screen (AID 1155);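 note: lysis reports solute entry through the parasite surface anion channel PSAC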; details: P. falciparum Indochina infected erythrocytes, higher = more signal, called active from +8 up or from −8 down
[5] = changes in parasitized red cell lysis, either direction – P. falciparum Indochina, OD700, 3 h, PSAC antagonist project, primary screen (AID 1156); details: P. falciparum-infected erythrocytes, osmotic lysis, higher = more signal, called active from +8 up or from −8 down
[6] = plasmodial surface anion channel blockers, osmotic lysis – cell-based, P. falciparum Indochina, OD700, 18 h, primary screen (AID 1157); details: P. falciparum Indochina infected erythrocytes, osmotic lysis OD700, 18 h; higher = more signal, called active from +8 up or from −8 down
[7] = S6 kinase pathway phospho-S6 level changes – cell-based, A549, cytoblot, luminescence, serum-stimulated, primary screen (AID 1158); details: 5 h, higher = more signal;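 note: serum-stimulated A549 lung adenocarcinoma cells; signal is phosphorylated S6 detected by cytoblot immunostaining with HRP secondary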
[8] = target: NADPH oxidase 2 (Homo sapiens) (UniProt P04839); experiment: compounds shifting NOX2 Amplex Red fluorescence – cell-based, HEK293-NOX2, PMA-stimulated, NOX inhibitor project, primary screen (AID 1159); details: 45 min, higher = more signal, called active from +8 up or from −8 down; note: test concentration not given here
NADPH oxidase 2 (Homo sapiens), sequence (P04839 whole entry, looked up): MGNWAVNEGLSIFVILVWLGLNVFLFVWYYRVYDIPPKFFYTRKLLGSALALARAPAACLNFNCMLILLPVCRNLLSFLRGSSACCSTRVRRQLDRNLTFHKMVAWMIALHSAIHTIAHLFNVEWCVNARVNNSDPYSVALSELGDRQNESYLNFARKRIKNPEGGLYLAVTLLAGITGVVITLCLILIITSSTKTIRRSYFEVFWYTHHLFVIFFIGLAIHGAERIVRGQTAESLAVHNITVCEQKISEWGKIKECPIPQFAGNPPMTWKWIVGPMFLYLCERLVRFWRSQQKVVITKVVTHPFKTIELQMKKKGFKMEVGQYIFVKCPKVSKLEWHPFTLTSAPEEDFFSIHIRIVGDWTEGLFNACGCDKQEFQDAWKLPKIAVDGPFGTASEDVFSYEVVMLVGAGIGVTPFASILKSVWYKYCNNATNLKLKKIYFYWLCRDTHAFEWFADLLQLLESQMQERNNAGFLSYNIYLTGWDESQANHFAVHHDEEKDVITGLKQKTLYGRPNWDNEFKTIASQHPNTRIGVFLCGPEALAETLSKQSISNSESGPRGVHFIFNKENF

[9] = target: NADPH oxidase 4 (Homo sapiens) (UniProt Q9NPH5); experiment: compounds shifting NOX4 Amplex Red fluorescence – cell-based, HEK293-NOX4, tetracycline-induced, NOX inhibitor project, primary screen (AID 1160); details: HEK293-NOX4, Amplex Red H2O2 fluorescence, 45 min; higher = more signal, called active from +8 up or from −8 down
NADPH oxidase 4 (Homo sapiens), sequence (Q9NPH5 whole entry, looked up): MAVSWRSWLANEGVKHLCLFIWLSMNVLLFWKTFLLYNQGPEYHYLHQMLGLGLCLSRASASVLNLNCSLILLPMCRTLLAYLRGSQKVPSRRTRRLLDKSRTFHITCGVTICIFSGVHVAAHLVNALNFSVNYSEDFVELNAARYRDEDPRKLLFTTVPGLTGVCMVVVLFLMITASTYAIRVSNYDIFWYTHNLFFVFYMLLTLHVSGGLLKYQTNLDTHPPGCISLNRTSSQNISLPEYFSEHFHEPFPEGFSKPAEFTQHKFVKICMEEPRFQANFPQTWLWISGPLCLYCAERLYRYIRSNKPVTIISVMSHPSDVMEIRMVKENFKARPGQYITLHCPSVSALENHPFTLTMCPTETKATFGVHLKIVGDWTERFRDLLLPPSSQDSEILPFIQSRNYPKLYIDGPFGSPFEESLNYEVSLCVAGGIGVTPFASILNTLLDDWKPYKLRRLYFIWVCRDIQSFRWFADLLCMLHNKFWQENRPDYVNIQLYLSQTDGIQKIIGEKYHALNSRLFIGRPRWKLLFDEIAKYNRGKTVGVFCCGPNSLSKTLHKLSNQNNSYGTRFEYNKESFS

[10] = target: NADPH oxidase 5 (Homo sapiens) (UniProt Q96PH1); experiment: compounds shifting NOX5 Amplex Red fluorescence – cell-based, HEK293-NOX5, NOX inhibitor project, primary screen (AID 1161); details: HEK293-NOX5, ionomycin, 45 min, higher = more signal
NADPH oxidase 5 (Homo sapiens), sequence (Q96PH1 whole entry, looked up): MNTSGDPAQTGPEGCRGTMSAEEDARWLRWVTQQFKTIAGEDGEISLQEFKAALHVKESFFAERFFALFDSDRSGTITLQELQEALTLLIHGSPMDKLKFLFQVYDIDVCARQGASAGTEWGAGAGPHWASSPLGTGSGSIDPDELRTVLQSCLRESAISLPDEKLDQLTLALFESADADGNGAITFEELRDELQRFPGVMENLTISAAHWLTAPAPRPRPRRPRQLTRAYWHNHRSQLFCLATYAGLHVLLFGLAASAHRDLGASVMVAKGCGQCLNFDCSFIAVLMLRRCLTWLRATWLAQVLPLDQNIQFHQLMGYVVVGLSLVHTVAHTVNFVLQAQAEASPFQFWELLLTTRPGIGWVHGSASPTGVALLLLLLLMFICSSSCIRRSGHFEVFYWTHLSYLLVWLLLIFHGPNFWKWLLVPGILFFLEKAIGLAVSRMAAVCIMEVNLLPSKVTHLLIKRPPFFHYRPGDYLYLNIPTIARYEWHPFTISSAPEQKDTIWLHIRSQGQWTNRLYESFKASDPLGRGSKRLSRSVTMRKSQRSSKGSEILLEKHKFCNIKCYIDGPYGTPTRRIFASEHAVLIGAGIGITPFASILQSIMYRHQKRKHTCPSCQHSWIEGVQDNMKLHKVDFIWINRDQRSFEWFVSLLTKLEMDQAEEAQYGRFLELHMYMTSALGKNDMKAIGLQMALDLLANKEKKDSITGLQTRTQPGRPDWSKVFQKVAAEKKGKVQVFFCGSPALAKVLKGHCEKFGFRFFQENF

[11] = compound effects on lung adenocarcinoma cell viability – A549, calcein-AM fluorescence, 48 h, basal, profiling panel (AID 1162); details: higher = more signal; note: test concentration not given here
[12] = compound effects on differentiated 3T3-L1 adipocyte viability – cell-based, 3T3-L1 adipocytes, calcein-AM fluorescence, 48 h, basal, profiling panel (AID 1163); details: 3T3-L1 adipocytes viability, higher = more signal; note: test concentration not given here
[13] = compound effects on hepatocellular carcinoma cell viability – HepG2, calcein-AM fluorescence, 48 h, basal, profiling panel (AID 1164); details: higher = more signal; note: test concentration not given here
[14] = compound effects on multiple myeloma cell viability – MM1S, calcein-AM fluorescence, 48 h, basal, profiling panel (AID 1165); details: higher = more signal;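 note: viability of MM1S multiple myeloma cells under basal unstimulated conditions; test concentration not given here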
[15] = calcein-AM signal in unstimulated myeloma cells – cell-based, calcein-AM fluorescence, 48 h, PK04 Diversity Set, profiling panel (AID 1166); details: RPMI8226 myeloma viability, higher = more signal;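 note: cells grown under basal conditions without added stimulus; test concentration not given here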
[16] = JC-1 mitochondrial signal, unstimulated HepG2 cells – cell-based, JC-1 fluorescence, 24 h, 100 nL compound, profiling panel (AID 1167); details: HepG2 mitochondrial potential, higher = more signal; note: test concentration not given here
[17] = JC-1 mitochondrial signal, unstimulated adipocytes – cell-based, JC-1 fluorescence, 3T3-L1 adipocytes, 24 h, 100 nL compound, profiling panel (AID 1168); details: JC-1 mitochondrial fluorescence, higher = more signal, called active from +8 up or from −8 down; note: test concentration not given here
[18] = JC-1 mitochondrial signal, unstimulated myeloma cells – cell-based, JC-1 fluorescence, RPMI8226, 24 h, 100 nL compound, profiling panel (AID 1169); details: JC-1 mitochondrial potential fluorescence, higher = more signal; note: test concentration not given here
[19] = JC-1 mitochondrial signal, unstimulated MM1S myeloma – cell-based, JC-1 fluorescence, 24 h, 100 nL compound, profiling panel (AID 1170); details: MM1S mitochondrial potential, higher = more signal; note: test concentration not given here
[20] = resazurin metabolic signal in A549 cells – cell-based, resazurin fluorescence, 24 h, PK04 Diversity Set, profiling panel (AID 1171); details: A549 viability, higher = more signal, called active from +8 up or from −8 down; note: test concentration not given here

SMILES | z-score [1] | composite z-score [2] | z-score [3] | z-score [4] | z-score [5] | z-score [6] | z-score [7] | z-score [8] | z-score [9] | z-score [10] | z-score [11] | z-score [12] | z-score [13] | z-score [14] | z-score [15] | z-score [16] | z-score [17] | z-score [18] | z-score [19] | z-score [20]
CCCNC(=O)[C@@H]1c2ccccc2C(=O)N(c2ccc(C)cn2)[C@H]1c1ccc(CO)cc1 | -0.292 (inactive) | -0.303 | 1.97 (inactive) | -0.0991 (inactive) | 0.562 (inactive) | 0.0336 (inactive) | 0.214 | 0.114 (inactive) | 0.0822 (inactive) | -0.974 | -0.293 | -0.857 | -0.108 | -0.336 | -0.0505 | -0.833 | 0.123 (inactive) | 0.657 | -0.351 | 0.418 (inactive)
CCCCCCc1nc(CCCc2cc3c(c(CCCCCC)n2)[Si](C(C)C)(C(C)C)O[C@H]3c2ccccc2)cc2c1[Si](C(C)C)(C(C)C)O[C@H]2c1ccccc1 | -1.58 (inactive) | -0.244 | 0.963 (inactive) | 0.165 (inactive) | 0.97 (inactive) | 0.0888 (inactive) | -0.415 | -4.87 (inactive) | 0.859 (inactive) | -1.07 | 1.4 | -0.352 | -0.17 | -0.374 | -0.966 | 0.903 | 0.774 (inactive) | -0.308 | 0.396 | 1.09 (inactive)
CC(C)[C@@H](OCc1ccccc1)[C@H](C)C=NOC[C@@H](C)[C@H](OCc1ccccc1)C(C)C | 0.52 (inactive) | 0.233 | 0.641 (inactive) | 0.369 (inactive) | -0.423 (inactive) | -0.222 (inactive) | -0.591 | -0.537 (inactive) | -0.184 (inactive) | -0.948 | 0.243 | -0.231 | -0.661 | 0.27 | 0.0507 | -0.245 | -0.149 (inactive) | 0.0367 | -0.0858 | -0.689 (inactive)
C=CC[C@@H]1C=C[C@H](ON=C[C@@H](OC)[C@H](C)C=CCC(=O)OC)[C@@H](CO)O1 | 0.324 (inactive) | 0.0533 | 0.815 (inactive) | 1.25 (inactive) | -0.335 (inactive) | 0.465 (inactive) | -0.782 | -0.022 (inactive) | -0.102 (inactive) | -0.255 | 0.812 | -0.933 | 0.623 | 0.486 | -0.939 | -0.0676 | -0.862 (inactive) | 0.461 | -0.448 | -0.498 (inactive)
COc1ccc(O[C@H]2C=C[C@@H](c3ccccc3)O[C@@H]2CON=C[C@@H](C)[C@H](OCc2ccccc2)C(C)C)cc1 | 0.302 (inactive) | -0.246 | 2.08 (inactive) | 0.98 (inactive) | 0.422 (inactive) | 0.319 (inactive) | 0.831 | -0.734 (inactive) | 0.877 (inactive) | -0.165 | 0.688 | -0.106 | 1.7 | 0.553 | -0.903 | 0.46 | 0.732 (inactive) | -0.0803 | -0.486 | -0.463 (inactive)
CC(C)CON=C1C[C@@H](O)[C@@H](O)[C@@H]2[C@@H]3C(=O)N([C@@H](C)c4ccccc4)C(=O)[C@@H]3CC[C@H]12 | 0.525 (inactive) | -0.192 | 3.27 (inactive) | 0.149 (inactive) | 1.43 (inactive) | 0.106 (inactive) | -0.414 | -3.44 (inactive) | 1.18 (inactive) | 0.197 | 0.58 | -0.297 | -0.0223 | 0.844 | 0.933 | 0.658 | 0.341 (inactive) | 0.53 | -1.32 | -0.511 (inactive)
COc1ccc([Si](C)(C)[C@@H]2[C@@H](CC(=O)N3CCC[C@H]3CO)O[C@]3(C(=O)N(Cc4cccc(N5CCC5=O)c4)c4ccccc43)[C@H]2C)cc1 | 0.313 (inactive) | 0.792 | 4.64 (inactive) | 0.838 (inactive) | -0.745 (inactive) | 0.496 (inactive) | -0.0355 | 2.1 (inactive) | 1.29 (inactive) | 4.02 | -0.208 | -1.34 | -4.16 | -2.71 | -4.33 | -0.729 | 0.999 (inactive) | -1 | -2.19 | -1.39 (inactive)
N#Cc1ccc(NN2C(C(O)c3cc(C(F)(F)F)cc(C(F)(F)F)c3)C=CC3C(=O)N(c4ccccc4)C(=O)C32)cc1 (stereo not given) | -1.54 (inactive) | 0.0971 | 4.78 (inactive) | 2.32 (inactive) | -3.13 (inactive) | 1.54 (inactive) | -1.07 | -1.19 (inactive) | -3.23 (inactive) | -1.4 | -0.676 | -0.461 | -1.22 | -1.45 | -3.8 | -2.78 | -0.189 (inactive) | -0.754 | 0.0337 | -0.557 (inactive)
O=C1C2C=CC(C(O)c3ccc([N+](=O)[O-])cc3)N(Nc3ccc([N+](=O)[O-])cc3)C2C(=O)N1c1ccccc1 (stereo not given) | -1.39 (inactive) | 0.446 | 12.9 (active) | 1.96 (inactive) | 0.958 (inactive) | 1.02 (inactive) | -0.922 | -1.24 (inactive) | -2.87 (inactive) | -2.36 | -0.682 | -1.1 | 0.0069 | -0.0432 | -1.81 | -2.27 | -2.73 (inactive) | -1.01 | -1.48 | -0.402 (inactive)
